TRPML1 inh: blocks the human TRPML1 channel | TRPML1-inducible cells, Ca2+ dye fluorescence, FDSS; active compounds read low; inhibition of EC80 agonist-evoked calcium signal | 390,000 compounds, 0.02% hits | Q9GZU1 | activity change, negative = inhibition, % (no concentration beside the values); in the data active means activity change below about -50%; inconclusive means between about -30% and that limit;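 further: stimulus is agonist 54-4 at its EC80 concentration; on the % scale 0 is the no-effect control and ±100 the full control effect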
Target sequence (Q9GZU1 whole entry, looked up): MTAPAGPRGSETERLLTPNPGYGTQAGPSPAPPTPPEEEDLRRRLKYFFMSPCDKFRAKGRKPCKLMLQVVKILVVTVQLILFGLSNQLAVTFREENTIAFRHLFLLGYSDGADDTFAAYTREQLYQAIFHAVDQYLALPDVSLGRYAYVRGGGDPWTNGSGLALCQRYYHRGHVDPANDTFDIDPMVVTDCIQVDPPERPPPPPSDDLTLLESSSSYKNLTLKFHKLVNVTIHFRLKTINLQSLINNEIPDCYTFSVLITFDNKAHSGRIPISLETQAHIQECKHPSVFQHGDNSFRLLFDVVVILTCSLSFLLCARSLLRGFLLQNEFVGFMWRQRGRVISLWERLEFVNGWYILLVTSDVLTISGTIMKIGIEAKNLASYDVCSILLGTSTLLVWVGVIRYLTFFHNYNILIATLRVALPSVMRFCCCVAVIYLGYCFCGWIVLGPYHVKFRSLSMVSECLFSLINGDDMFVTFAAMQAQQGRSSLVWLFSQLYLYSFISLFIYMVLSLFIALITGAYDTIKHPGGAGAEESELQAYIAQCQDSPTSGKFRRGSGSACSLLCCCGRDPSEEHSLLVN
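Calcium fluorescence in TRPML1-DL cells induced overnight with Tet: a 110 s read after compound pin addition, then a 110 s antagonist read after challenge with 54-4 at 4 uM final (EC80).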
TRHR enhancer: TRH receptor (human) allosteric enhancement | TRHR cells, fluo-8 calcium fluorescence, EC20 TRH enhancement | enhancement, % at 2 µM | P34981 | 360,000 compounds, 0.66% hits; in the data active means enhancement above about 30%; further: 0% is about no effect
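TRHR-expressing cells loaded with fluo-8 calcium dye were read kinetically (ex 480/em 530) during compound addition, then stimulated with an EC20 of TRH (10 nM final). Enhancement of the Gq-mediated intracellular calcium response was scored.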
TRHR ag: TRH receptor (human) agonism. TRHR cells, calcium flux fluo-8, FDSS agonist mode. AID 493084. 360,000 compounds, 0.18% hits. P34981. activation, % at 2 µM; in the data active means activation above about 30%; further: 0% is about no effect
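Steps: seed TRHR cells overnight; add fluo-8 no-wash Ca dye, RT 30 min–1.5 h; record 10 s baseline; pin-transfer compounds; monitor fluorescence 1 cycle/s for the agonist window. Calcium increases flag candidate agonists.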
PTHR1 agonist: agonists of human PTHR1 parathyroid hormone receptor | 410,000 compounds, 0.075% hits | Potency, µM (series often up to 115 µM), without a hit: top-dose activation, usual class: activators | HEK293 GP2 PTHR1 cells, GloSensor cAMP luminescence, 1 h | Q03431; further: potency means the concentration at half of the fitted maximal effect; nearly all actives have a fitted effect of over 55% in size
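HEK-293-derived GP2 cells expressing PTHR1 and a GloSensor cAMP reporter, 3,000/well, plated overnight, given luciferin plus IBMX (each 0.5 mM as added) for 1 h at 37 °C, then compound for 1 h at 37 °C. Luminescence was read after 15 min at room temperature.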
TRPML1 ag: activates the human TRPML1 channel | Q9GZU1 | TRPML1-expressing cells, Ca2+ dye fluorescence, FDSS | activation, % (concentration not given with the values) | 410,000 compounds, 0.12% hits | AID 624414; in the data active means activation above about 50%; inconclusive means mostly about 30% to 49%; further: 0% is about no effect
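Agonist activity was taken from a 110 s kinetic Ca2+ dye read on the FDSS after pinning compounds onto TRPML1-DL cells. The cells were seeded at 1,500/well with Tet inducer, incubated about 16 h, then dye-loaded at room temperature.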
HEK293 tox: cytotoxicity counter-screen for GLP-1 receptor inverse agonists | 410,000 compounds, 0.13% hits | AID 624418 | Potency, µM (titrated, usually from 38.3 µM), without a hit: at the top dose activity change, negative = inhibition, usual class: inhibitors | HEK293 cAMP-luciferase reporter cells, luminescence, 24 h;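 further: loss of luciferase light is scored as toxicity; potency means the concentration at half of the fitted maximal effect; on the % scale 0 is the no-effect control and ±100 the full control effect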
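A 23 nL compound transfer followed 12 hours of cell culture at 37 deg C; exposure then lasted 24 hr. Luciferase assay detection reagent was dispensed and plates read for luminescence after a 12 min room-temperature wait.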
* = called active by the depositor; i = inactive; ? = inconclusive; . = no result shown; ! = repeats disagree; [ ] = another dose, or the depositor's remark. Only some compounds are listed: those with a hit (about 0.93% of all), similar ones and a draw of the others. Unless noted, the call rests on the fitted dose curve; in most records, active means well fitted curve in the direction sought with a large enough effect; inconclusive means small, poorly fitted or top-dose-only effect, or another doubt; inactive means no such curve, though single readings can be large; an effect the other way counts as inactive or inconclusive.

SMILES	TRPML1 inh	TRHR enhancer	TRHR ag	PTHR1 agonist	TRPML1 ag	HEK293 tox
O=C1c2cccnc2-c2ncccc21	11	-10	0	i	0	-6%
CC(=O)Nc1ccc(NC(=O)c2cc([N+](=O)[O-])cc([N+](=O)[O-])c2)cc1	2	38*	1	i	0	-6%
COc1cc(NC(=O)C2CCN(S(=O)(=O)c3ccc4[nH]c(=O)oc4c3)CC2)cc(OC)c1	13	-9	0	0.77µM*	-1	4%
CCCN1CNc2c(c(=O)[nH]c(=S)n2CCc2ccsc2)C1	.	.	.	.	-1	.
S=c1[nH]c(-c2ccccc2)cn1/N=C/c1cccc2ccccc12	-9	34*	1	-80%	2	-5%
CC(C)COc1ccc(C(=O)Nc2scc(-c3ccc(Br)cc3)c2C(=O)OC(C)C)cc1	-2	31*	0	i	1	-3%
CCCCN1C(=O)C(CC(=O)NCc2cccs2)CC(C(=O)N(C)C)=C1C (centres undefined)	-53*	.	.	-5%	0	2%
N#C/C(=C\c1ccc(-c2ccc(F)cc2F)o1)c1nc2ccccc2[nH]1	-16	-1	78*	i	?	68%
Cc1ccccc1N=C1Nc2ccc(Cl)cc2N[C@]12C[C@H]1CCCC(=O)N3CC[C@@H](C2)[C@@H]13	.	.	.	.	-1	.
Cc1ccc(NC2=C/C(=N/S(=O)(=O)c3cccs3)c3ccccc3C2=O)cc1	53	1	0	-5%	4	?
COc1ccc(NS(=O)(=O)c2ccc(N3CCCC3)c(NC(=S)Nc3cccc(C)c3C)c2)cc1	-1	-9	0	i	0	-25%
CCN(CC)CCN1C(=O)C(=O)/C(=C(/O)c2c(C)[nH]c(C(=O)OC)c2C)C1c1ccco1 (centres undefined)	17	30*	0	-1%[57.5 µM]	-1	2%
Cc1cccc(C(=O)Nc2sc(C)c(-c3ccccc3)c2C#N)c1	-3	7	2	-43%	3	-15%
CC(C)C(=O)N1CCN(c2ccccc2NC(=O)COc2ccccc2)CC1	17	-3	1	-26%	1	6%[7.66 µM]
Cn1nnnc1Sc1ncnc2scc(-c3ccccc3C#N)c12	.	7	0	.	.	.
COc1cc(CCC(=O)OCC(=O)Nc2ccccc2C#N)cc(OC)c1OC	-22	34*	0	-21%	1	4%
COc1ccccc1Cn1cc(C(=O)c2ccc(C)cc2)c(=O)c2cc(F)cc(F)c21	-5	2	0	i	1	3%
CCOC(=O)C(NCCc1ccccc1F)(NC(=O)CC)C(F)(F)F (centres undefined)	0	34*	-4	i	0	8%
O=C1c2ccccc2C(=O)N1CCSC(=S)N1CCOCC1	-18	41*	0	i	0	-7%
CN(C)CCNS(=O)(=O)c1ccc2c3c(cccc13)C(=O)N2	7	40*	1	i	-1	134%
CN(C)c1ccc(/C=C2\CCc3cc(N)ccc32)cc1	.	.	.	.	-1	.
Cc1ccc2[nH]c(=O)c(CN(Cc3ccccc3)C(=S)NCCCN(C)C)cc2c1	10	34*	0	i	0	?
CC1(C)CC2CC(C)(CN2S(=O)(=O)c2ccc(C(=O)Nc3ccc(S(=O)(=O)N4CCOCC4)cc3)cc2)C1 (centres undefined)	-2	-6	2	-35%	1	11%
O=C1OCC(CO)(CO)N=C1NNc1ccccc1Cl	13	31*	1	23%	0	-3%
CN(C)/[N+]([O-])=N/Oc1cc(F)c([N+](=O)[O-])cc1[N+](=O)[O-]	2	.	.	.	1	.
SMILES	TRPML1 inh	TRHR enhancer	TRHR ag	PTHR1 agonist	TRPML1 ag	HEK293 tox
CN1C(=O)c2cccc3c(S(=O)(=O)Nc4ccccn4)ccc1c23	-12	0	0	i	0	9%
Cc1cc(S(=O)(=O)Cc2noc(-c3c(C)noc3C)n2)c(C)cc1Cl	-14	0	0	-52%	120*	-2%
CNc1ccc(/C=C2\C=Cc3ccccc32)cc1I	.	.	.	.	0	.
COc1cccc(N2CCN(c3ncnc4c3c(-c3ccccc3)cn4-c3cccc(C(F)(F)F)c3)CC2)c1	-18	3	0	-7%	53*	2%
O=[N+]([O-])c1ccccc1N/N=C/c1c[nH]c2ccccc12	6	0	-1	-22%	1	?
O=C(N/N=C/c1ccc(Cl)cc1Cl)c1cccc(N2CCCC2=O)c1	14	30*	0	-45%	3	-11%
Cc1c(Br)cc(F)c([S+](=O)([O-])N2CCN([S+](=O)([O-])c3ccc4c(c3)OCCO4)CC2)c1F	.	-2	1	.	.	.
O=CC(=O)c1ccc(F)cc1	.	.	.	.	-1	.
O=C1CCC[C@@H]2[C@@H](Cc3ccccc3)[C@@H](Nc3ccccc3)C[C@@H]3CCN1[C@@H]32	.	.	.	.	-1	.
OC(CN1CCCCC1)c1ccccc1 (centres undefined)	.	.	.	.	0	.
CN(C)S(=O)(=O)c1cccc(NC(=S)NCc2ccco2)c1	31	39*	2	-15%	1	-10%
CCCc1nc(SC)[nH]c(=O)c1C	17	34*	0	-17%	1	0%
COc1cccc(C2CC(C(F)(F)F)n3ncc(C(=O)NCc4ccco4)c3N2)c1 (centres undefined)	4	32*	-1	-8%[57.5 µM]	1	-27%
COc1ccc(/C=N\NC(=O)c2ccc(-c3ccccc3)cc2)c(OC)c1OC	0	30*	-1	i	2	2%
O=C1c2ccccc2C(=O)c2c(NCc3cccnc3)cccc21	17	-1	0	-6%	0	-2%
COCCCN(C(=S)Nc1cccc(Cl)c1)C(C)c1ccncc1 (centres undefined)	-5	37*	1	-8%	-1	-12%
CC(C)(C)n1ncc2c(=O)n(CC(=O)N3CCCC3)cnc21	3	3	1	-13%	-1	0%[0.307 µM]
CNc1cc(C(=O)O)nc2ccccc12	.	.	.	.	10	.
COc1cccc(N/C(N)=N/c2nc(C(F)(F)F)cc(=O)[nH]2)c1	20	31*	1	-5%	-1	16%
COC(=O)CCC(=O)NC1CC(C)(C)Cc2c1cnn2-c1ccc(F)cc1 (centres undefined)	43	38*	0	-25%	0	-13%
CC(=O)c1c(C)[nH]c(C(=O)NCc2ccccc2Cl)c1C	-10	34*	0	-16%[57.5 µM]	0	0%
COc1ccc(-c2cc(=O)n(CCC#N)[nH]2)cc1	-20	3	0	1%	0	5%
COc1ccc(SCC(Cc2ccccc2)N2CCN(CC(C)C)CCC2=O)cc1 (centres undefined)	39	.	.	.	1	.
O=S(=O)(c1c(F)cccc1F)N1CCN(S(=O)(=O)c2c(F)cccc2F)CC1	.	3	0	.	.	.
